CYP2C9 activ = increases human cytochrome P450 2C9 activity. 96,000 tested, 1.4% active. activation factor at 5 µM. recombinant CYP2C9, luciferin-H conversion, luminescence; stronger effect = higher value; factor 1 = untreated enzyme, 0 = blocked;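 active = activation factor of 2 or more for CYP2C9 at a 5 µM dose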;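 note: 0 = sulfaphenazole-blocked wells and 1 = vehicle-only wells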
Mac1 fbg enh = increases human CD11b/CD18 adhesion to fibrinogen; P05107+P11215; K562 CD11b/CD18 adhesion to fibrinogen, ATPlite luminescence; activation, % at 10 µM; 93,000 tested, 0.07% active; AID 1499;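 active = 10 µM primary screen giving 50% or more activity, confirmed by 40% or more on retest at that dose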
Target sequence (P05107 whole entry, looked up, other chains not shown): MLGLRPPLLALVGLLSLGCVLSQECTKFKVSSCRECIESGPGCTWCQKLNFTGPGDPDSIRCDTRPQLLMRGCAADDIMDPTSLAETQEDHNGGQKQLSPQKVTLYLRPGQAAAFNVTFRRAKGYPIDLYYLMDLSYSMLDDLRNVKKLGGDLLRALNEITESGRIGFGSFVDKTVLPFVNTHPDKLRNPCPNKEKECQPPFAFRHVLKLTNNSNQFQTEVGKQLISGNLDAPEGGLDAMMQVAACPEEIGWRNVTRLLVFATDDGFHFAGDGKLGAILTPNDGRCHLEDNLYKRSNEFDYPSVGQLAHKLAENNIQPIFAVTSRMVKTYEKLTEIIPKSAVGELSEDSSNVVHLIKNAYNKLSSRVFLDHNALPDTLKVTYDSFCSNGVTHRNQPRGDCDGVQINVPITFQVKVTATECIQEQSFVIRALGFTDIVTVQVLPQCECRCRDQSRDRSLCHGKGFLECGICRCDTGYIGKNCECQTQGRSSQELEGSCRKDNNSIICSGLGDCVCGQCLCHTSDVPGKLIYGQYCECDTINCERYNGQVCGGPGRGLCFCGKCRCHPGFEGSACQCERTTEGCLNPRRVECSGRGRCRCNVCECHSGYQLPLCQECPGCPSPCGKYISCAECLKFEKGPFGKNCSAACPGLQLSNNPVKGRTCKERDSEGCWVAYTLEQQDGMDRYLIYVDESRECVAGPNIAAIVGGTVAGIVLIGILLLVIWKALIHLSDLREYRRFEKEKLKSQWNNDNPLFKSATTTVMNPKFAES
CYP2C9 inhib = human CYP2C9 inhibition | CYP2C9 Supersomes, luciferin-H conversion, luminescence | 96,000 tested, 20% active | inhibition, % at 5 µM | P11712;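 active = blocking of liver enzyme CYP2C9 beyond about 50% at 5 µM, limit read from the data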
CYP2C19 activ = increases human CYP2C19 enzyme activity; 96,000 tested, under 10 active; AID 1025; recombinant CYP2C19, luciferin-H EGE luminescence; stronger effect = higher value; 0 = fully inhibited enzyme, 1 = untreated enzyme; activation factor at 5 µM; P33261;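 active = activation factor of at least 2 at 5 µM in the primary screen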;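 note: 0 = wells with 2.5 mM tranylcypromine and 1 = vehicle-only wells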
CYP2C19 inhib = human CYP2C19 inhibition. CYP2C19 Supersomes, luciferin-H EGE luminescence, 30 min. inhibition, % at 5 µM. 96,000 tested, 21% active;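 active = CYP2C19 inhibition above a set limit at 5 µM in the primary screen, cut at about 50% in these data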;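 note: plate controls were negative control wells for no effect and 2.5 mM tranylcypromine positive control for full effect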
Mac1 fbg inh = CD11b/CD18-fibrinogen binding inhibition. P05107+P11215. K562 CD11b/CD18 adhesion to fibrinogen, ATPlite luminescence; Mn2+ added to activate the integrin. inhibition, % at 10 µM. 93,000 tested, 0.54% active. AID 1497;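 active = primary inhibition of 50% or more at 10 µM, then 40% or more on retest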
Numbers without * were called inactive. The list is not random: actives were taken first. Their share in the collection is about 28%.

`CCOC(=O)c1c(NC(=O)CN2CCOCC2)sc2c1CCCC2=O` gave CYP2C9 activ 0.5, Mac1 fbg enh -1.4, CYP2C9 inhib 51.4*, CYP2C19 activ 0.8, CYP2C19 inhib 18.3 and Mac1 fbg inh 2.3.
For O=C(Nc1ccccc1)c1cc(-n2cnnc2)ccc1Cl the results were CYP2C9 activ 0.9, CYP2C9 inhib 12.2, CYP2C19 activ 1 and CYP2C19 inhib -0.4.
CC1Cc2nc(SCC(=O)c3ccccc3)n(Cc3ccccc3)c(=O)c2S1 (stereo unspecified) was read as CYP2C9 activ 0, Mac1 fbg enh 2.8, CYP2C9 inhib 97.3*, CYP2C19 activ 0.5, CYP2C19 inhib 47.1 and Mac1 fbg inh -11.1.
`O=C(Nc1nc(-c2cccs2)cs1)c1cccc(S(=O)(=O)N2CCCCC2)c1` gave CYP2C9 activ 0.2, Mac1 fbg enh 0.1, CYP2C9 inhib 84.2*, CYP2C19 activ 0.5, CYP2C19 inhib 50.6* and Mac1 fbg inh 16.0.
`CCCCNC(=O)CSc1cc(=O)n(C)c2ccccc12` gave CYP2C9 activ 1, Mac1 fbg enh -6.5, CYP2C9 inhib -3.9, CYP2C19 activ 0.9, CYP2C19 inhib 9.0 and Mac1 fbg inh -6.5.
For CCOc1ccc(NS(=O)(=O)c2ccc(OCC(=O)N3CCCC3)cc2)cc1 the results were CYP2C9 activ 0.9, Mac1 fbg enh 3.6, CYP2C9 inhib 5.5, CYP2C19 activ 1, CYP2C19 inhib 2.0 and Mac1 fbg inh -11.6.
Screening Clc1ccc(COc2ccccc2CNCc2cccnc2)cc1 returned CYP2C9 activ 0, Mac1 fbg enh -4.3, CYP2C9 inhib 95.2*, CYP2C19 activ 0, CYP2C19 inhib 97.1* and Mac1 fbg inh 2.0.
Cc1cc(C)cc(N(CC(=O)N2CCN(c3ccccc3)CC2)S(=O)(=O)c2c(C)noc2C)c1 was read as CYP2C9 activ 0.8, Mac1 fbg enh 1.1, CYP2C9 inhib 24.5, CYP2C19 activ 0.7, CYP2C19 inhib 30.7 and Mac1 fbg inh -10.5.
Screening COC(=O)c1ccccc1S(=O)(=O)N(Cc1ccco1)Cc1cc2cc(OC)ccc2[nH]c1=O returned CYP2C9 activ 0.5, Mac1 fbg enh -1.0, CYP2C9 inhib 45.3, CYP2C19 activ 0.3, CYP2C19 inhib 68.2* and Mac1 fbg inh -1.7.
For C=CCn1c(SCC(=O)NC2CCCCC2)nnc1C(C)NC(=O)c1cccs1 (stereo unspecified) the results were CYP2C9 activ 1.1, Mac1 fbg enh 8.4, CYP2C9 inhib -14.4, CYP2C19 activ 1.1, CYP2C19 inhib -7.4 and Mac1 fbg inh -6.3.
For O=C(O)Cn1c(C(F)(F)F)nc2ccccc21 the results were CYP2C9 activ 1.1, Mac1 fbg enh -7.3, CYP2C9 inhib -7.4, CYP2C19 activ 1, CYP2C19 inhib -4.0 and Mac1 fbg inh -2.9.
COc1ccc(OC)c(C2Nc3nc4ccccc4n3C(C)=C2C(=O)Nc2ccc(C)cc2C)c1 (stereo unspecified) was read as CYP2C9 activ 0.9, Mac1 fbg enh 1.6, CYP2C9 inhib 10.5, CYP2C19 activ 0.9, CYP2C19 inhib 9.6 and Mac1 fbg inh 8.5.
Screening COc1cccc(-c2cn3nc4c(nc3n2)CCCC4)c1 returned CYP2C9 activ 0.5, Mac1 fbg enh 0.7, CYP2C9 inhib 50.4*, CYP2C19 activ 0, CYP2C19 inhib 95.7* and Mac1 fbg inh 36.2.
`CCOC(=O)c1c(NC(=O)CN2CCOCC2)sc(C(=O)NC)c1C` gave CYP2C9 activ 0.6, Mac1 fbg enh -2.7, CYP2C9 inhib 39.0, CYP2C19 activ 0.6, CYP2C19 inhib 36.7 and Mac1 fbg inh -8.0.
Screening CCOC(=O)c1oc2cccc(OCC(O)CNC(C)C)c2c1C (stereo unspecified) returned CYP2C9 activ 0.6, Mac1 fbg enh 5.9, CYP2C9 inhib 37.2, CYP2C19 activ 0.3, CYP2C19 inhib 69.9* and Mac1 fbg inh -1.4.
Screening Cc1ccc2[nH]c(O)c(N=NC(=O)CCc3ccccc3)c2c1Br returned Mac1 fbg enh 11.8 and Mac1 fbg inh 5.1.
O=C(Nc1ccccc1Cl)c1ccccc1Cl was read as CYP2C9 activ 1.4, Mac1 fbg enh 1.5, CYP2C9 inhib -35.6, CYP2C19 activ 0.8, CYP2C19 inhib 18.7 and Mac1 fbg inh 17.6.
For COc1ccc(OCCSc2nnc(CCNC(=O)c3ccc(Cl)c(Cl)c3)n2C)cc1 the results were CYP2C9 activ 0.6, CYP2C9 inhib 37.5, CYP2C19 activ 0.7 and CYP2C19 inhib 29.1.
`Cc1ccc(C(=O)CC2(O)C(=O)N(C)c3ccc(Br)cc32)c(C)c1` (stereo unspecified) gave CYP2C9 activ 0.4, Mac1 fbg enh 2.8, CYP2C9 inhib 55.1*, CYP2C19 activ 0.4, CYP2C19 inhib 62.5* and Mac1 fbg inh 26.7.
Screening COc1ccc2cc(CCNC(=O)c3c(-c4ccccc4Cl)noc3C)c(=O)[nH]c2c1 returned CYP2C9 activ 0.3, Mac1 fbg enh -0.7, CYP2C9 inhib 67.0*, CYP2C19 activ 0.6, CYP2C19 inhib 42.9 and Mac1 fbg inh 0.8.
O=C1C2C3C=CC(CC3)C2C(=O)N1/N=C/c1ccc(O)cc1 (stereo unspecified) was read as CYP2C9 activ 2*, Mac1 fbg enh -5.6, CYP2C9 inhib -95.9, CYP2C19 activ 0.7, CYP2C19 inhib 27.8 and Mac1 fbg inh 4.0.
O=C(CSc1n[nH]c(-c2ccccc2)n1)NC(=O)NCc1ccco1 was read as CYP2C9 activ 0.2, Mac1 fbg enh 2.5, CYP2C9 inhib 79.2*, CYP2C19 activ 0.2, CYP2C19 inhib 82.9* and Mac1 fbg inh 16.6.
For O=C(CSc1nc2c(c(=O)[nH]1)CCCC2)Nc1ccc(Cl)cc1F the results were CYP2C9 activ 1, Mac1 fbg enh -1.2, CYP2C9 inhib 4.6, CYP2C19 activ 1.1, CYP2C19 inhib -13.7 and Mac1 fbg inh 5.3.
COc1cc(CNC2CCCC2)cc(OC)c1 was read as CYP2C9 activ 0.6, Mac1 fbg enh 3.4, CYP2C9 inhib 39.8, CYP2C19 activ 0.3, CYP2C19 inhib 71.2* and Mac1 fbg inh -27.2.
COc1ccc(OC)c(CNC(=O)C2CCN(S(=O)(=O)N3CCCC3)CC2)c1 was read as CYP2C9 activ 1.2, Mac1 fbg enh 0.6, CYP2C9 inhib -19.6, CYP2C19 activ 1, CYP2C19 inhib 2.5 and Mac1 fbg inh -6.3.
COc1cccc(-n2nnnc2SCC(=O)c2ccc(NC(C)=O)cc2)c1 was read as CYP2C9 activ 0.9, Mac1 fbg enh 4.8, CYP2C9 inhib 6.7, CYP2C19 activ 0.8, CYP2C19 inhib 15.1 and Mac1 fbg inh -3.5.
`CCC1CCC(c2nnc(-c3ccc([N+](=O)[O-])cc3)o2)CC1` (stereo unspecified) gave Mac1 fbg enh -0.1 and Mac1 fbg inh -9.1.
Screening COc1ccc(S(=O)(=O)N/N=C\c2ccc3c(c2)OCO3)cc1 returned CYP2C9 activ 0.2, CYP2C9 inhib 79.0*, CYP2C19 activ 0.3 and CYP2C19 inhib 70.9*.
